From PubChem BioAssay (EPA / NIEHS) come the findings set out here.

SMILES strings stand for the structures. Calls of active or inactive are those of the source. How the source made its calls: active means hit-call score of the fitted dose curve at least 0.9, where 1 is the maximum; inactive means score below 0.9.

Read-out in this assay: Glutathione S-transferase M3 (GSTM3), GSTM3 (gene 2947)
As to the kind of experiment: LTEA_HepaRG_GSTM3: Life Technologies and Expression Analysis (LTEA) Assay for Glutathione S-transferase M3 (GSTM3) using HepaRG (AID 2283501). The conditions noted are these: mRNA level, 48 h; actives raise or lower the signal. On the procedure:
LTEA_HepaRG is a cell based, multiplexed-readout assay that uses HepaRG, a human liver cell line, with measurements taken at 48 hours after chemical dosing on a 96-well plate.LTEA_HepaRG_GSTM3 is one of 102 assay component(s) measured in the LTEA HepaRG cell culture assay. It is a marker of Oxidative Stress.Data from the assay component LTEA_HepaRG_GSTM3 was analyzed into 1 endpoint. This assay endpoint, LTEA_HepaRG_GSTM3, was analyzed with bidirectional fitting relative to DMSO as the negative control and baseline of activity. Using a type of inducible reporter, measures of mRNA induction for gain or loss-of-signal activity can be used to understand regulation of transcription factor activity. To generalize the intended target to other relatable targets, this assay endpoint is annotated to the transferase intended target family, where the subfamily is alkyl and aryl transferase.
A total of 1060 chemcials from the ToxCast library were tested in eight-point concentration-response experiments. Cell culture and cytotoxicity assays were conducted at Thermo Fisher Scientific's Custom Services facility (Madison, WI). A single lot of human HepaRG cells (Thermo Fisher Scientific, Frederick, MD) was used for the cell culture experiments. 96-well format collagen type I coated plates of human HepaRG cells were prepared using established methods. Briefly, cryopreserved HepaRG cells were thawed, plated at a density of approximately 100,000 cells/well in HepaRG Thaw, Plate, and General Purpose media (HPRG770, Thermo Fisher Scientific), and incubated for 48 hours. 0.5% DMSO was selected as vehicle control to balance the requisite need of DMSO in HepaRG cultures to maintain differentiation (for example, baseline metabolism, proportions of hepatocytes vs. cholangiocytes), while enabling further hepatic receptor pathway activation (for example, PXR and CAR) in response to chemical exposure. 48 hours after plating, the culture medium was replaced with HepaRG Serum-Free Incudtion Media. Cells were exposed to each test chemical in duplicate and maintained in CO2 incubators for another 48 hours. Chemical plates were thawed to room temperature and 200x concentrations of treatment groups were prepared. 8-point conentration-reponse curves were made with the highest exposure at 100 uM, followed by half-log dilutions, all in 0.5% DMSO. Each test plate contained variouse controls, induction positive controls (1mM phenobarbital), cytotoxicity positive controls ([…] aflatoxin B1), vehicle controls (0.5% DMSO), and total lysis controls (0.5% DMSO). Cell morphology images were taken using an Essen IncuCyte FLR automated microscope, with six 96-well plates imaged in about 24 minutes. Images were captured and exported and JPEG files. Spent culture media was transfered to black-well plates for the LDH assay, and remaining media was sorted at -80 C for later use. Cells were treated with RLT buffer and frozen until shipped for gene expression analysis. Total RNA was isolated from the cell suspension in 75 uL of Buffer RLT (Qiagen, Germantown, MD 20874) by Quintiles/Expression Analysis (Durham, NC) using a custom isolation procedure. Total RNA from each plate well was transferred to a preamplification plate. Fluidigm's 96.96 Dynamic ArrayTM (Fluidigm, Amsterdam, the Netherlands) technology was used for gene expression analyses by quantitative reverse transcription polymerase chain reaction (qRT-PCR, performed by Quintiles/Expression Analysis, Durham, NC)89. Standard TaqManTM Assays (Applied Biosystems/ThermoFisher Scientific, Foster City, CA) were used to assess the expression of 93 genes selected based on their selectivity and sensitivity to important hepatic receptors known to be modulated by environmental chemicals; importance in human hepatocyte functionality; and hepatotoxicity. […]
As to `O=C(NS(=O)(=O)/C=C/c1cccs1)c1ccc(F)cc1Br`, the call was inactive.
Consider `O=C(O)c1[nH]n(-c2ccc(S(=O)(=O)O)cc2)c(=O)c1N=Nc1ccc(S(=O)(=O)O)cc1`, for which the outcome was inactive.
Take `CCN(CC)CCOc1ccc(C(=C(Cl)c2ccccc2)c2ccccc2)cc1`: the compound was called inactive.
Still for that read-out and setting: then `CCCCOC(=O)CCCCC(=O)OCCCC`, with “inactive”; and `OCC(CO)n1cnc(-c2ccc(F)cc2)c1-c1ccnc(Oc2ccccc2)n1`, with “inactive”.
Still for that read-out and setting: then `CCOCCOCCO`, with “inactive”.
With `O=[Si]=O`, the result was inactive.
`CCCC(=O)O`: the outcome was inactive.
Still for that read-out and setting: for `CN(C)CCCN1c2ccccc2Sc2ccc(Cl)cc21` the value was “inactive”.
For the compound `Cn1cnc2c1c(=O)[nH]c(=O)n2C`, the outcome was inactive.
Consider `CC(=O)O[C@]1(C(C)=O)CC[C@H]2[C@@H]3C=C(Cl)C4=CC(=O)[C@@H]5C[C@@H]5[C@]4(C)[C@H]3CC[C@@]21C`, for which the compound was classed as inactive.
The same measure, in the same setting: for `CC(=O)OCC(COC(C)=O)OC(C)=O` the value was “inactive”; for `C/C=C/C=C/C(=O)O`, “inactive”; for `Cc1occc(=O)c1O`, “inactive”.
In the case of `CCC(C)N(C)C(=O)c1cc2ccccc2c(-c2ccccc2Cl)n1` (stereo not given), the result was inactive.
Same read-out and setting: for `CC1(C)C(=O)NC(=O)N1CO` the value was “inactive”; for `C=CCc1ccc(OC)c(OC)c1`, “inactive”; for `CC(=O)O`, “inactive”.
For `CC(C)(C)c1ccccc1`, the call was inactive.
For `COC(=O)[C@H]1[C@H]2C[C@@H]3c4[nH]c5cc(OC)ccc5c4CCN3C[C@H]2C[C@@H](OC(=O)c2cc(OC)c(OC)c(OC)c2)[C@@H]1OC`, the AC50 is 42.2 µM (active).
In the case of `CC(COCC(C)OC(=O)c1ccccc1)OC(=O)c1ccccc1` (stereo not given), the compound was called inactive.
Regarding `O=C1c2c(O)cccc2Cc2cccc(O)c21`, the call was inactive.
On the same count and under the same terms, then `Cc1cn([C@H]2C=C[C@@H](CO)O2)c(=O)[nH]c1=O`, with “inactive”; and `NC=O`, with “inactive”; and `COC(=O)CCC(=O)OC`, with “inactive”.
The same measure, in the same setting: then `CC(C)c1cccc(C(C)C)c1`, with “inactive”; and `CC(=O)S[C@H](C(=O)N[C@H]1Cc2ccccc2[C@H]2CCC[C@@H](C(=O)O)N2C1=O)C(C)C`, with “inactive”; and `Nc1nc(=S)c2[nH]cnc2[nH]1`, with “inactive”.
As for `CC(C)(O)c1ccc(CNC(=O)c2cccnc2Oc2ccc(F)cc2)cc1`, the compound was classed as inactive.
Still for that read-out and setting: then `C/C=C/c1ccc(OC)cc1`, with “inactive”; and `N[C@@H](Cc1c[nH]c2ccccc12)C(=O)O`, with “inactive”; and `OCC(O)CO`, with “inactive”.
Consider `NC1CCCCC1`, for which the compound was classed as inactive.
As for `O=Cc1ccccc1C=O`, the compound was classed as inactive.
The same measure, in the same setting: then `CC(C)OC(=O)C(C)(C)Oc1ccc(C(=O)c2ccc(Cl)cc2)cc1`, with “inactive”; and `CC(=O)[C@@]1(O)CC[C@H]2[C@@H]3CCC4=CC(=O)CC[C@]4(C)[C@H]3CC[C@@]21C`, with “inactive”; and `CCc1nc(N)nc(N)c1-c1ccc(Cl)cc1`, with “inactive”.
Take `Cc1c(C)c2c(c(C)c1O)CCC(C)(COc1ccc(CC3SC(=O)NC3=O)cc1)O2` (stereo not given): the call was inactive.
On the same count and under the same terms, then `NC(=Nc1ccccc1)Nc1ccccc1`, with “inactive”.
As for `Nc1nc(Cl)nc2c1ncn2[C@H]1C[C@H](O)[C@@H](CO)O1`, the compound was classed as inactive.
